Screening results deposited in PubChem by several laboratories.
This is a sample that favours compounds with a hit; in the whole collection about 3% have one here.
LMP1 NFkB inh: EBV LMP1-driven NF-kappaB luciferase reporter inhibitors, primary screen, cell-based, luminescence, single point; 350,000 tested, 0.69% active; inhibition, % at 12.5 µM; AID 504558, 2011; LMP1-induced NF-kappaB luciferase reporter cells; in the data active means inhibition above about 41%;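 further: 0% = neutral control wells and 100% = reference inhibitor control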
KKLEB tox: cytotoxicity in KKLEB CF airway cells, primary screen, cytotoxicity control for CF NF-kB inhibitor project, cell-based, uHTS, fluorescence assay plates; KKLEB CF airway cells viability, ATPlite luminescence, overnight; active compounds read low; cells stimulated with P. aeruginosa culture filtrate; activity change (cytotoxicity), % at 5 µM; AID 602141, 2011; 360,000 tested, 0.36% active;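 active means corrected activity change at or below -50% at 5 µM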
MITF TRPM1 inh: inhibitors of MITF-dependent TRPM1 promoter reporter, primary screen, cell-based, SK-MEL-5, single point, luciferase. SK-MEL-5 TRPM1 promoter luciferase, 24 h. inhibition, % at 12.5 µM. 330,000 tested, 0.83% active. AID 488899, 2010;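 active means mean inhibition across replicates of 60% or more, whatever share of single replicates reaches that level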
CF NFkB inh: inhibitors of PAF-induced NF-kB signaling, primary screen, cell-based, GFP fluorescence, uHTS | AID 588850, 2011 | 360,000 tested, 0.86% active | inhibition, % at 5 µM | KKLEB NF-kB-GFP reporter, GFP fluorescence overnight;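 active means at least 50% inhibition at 5 µM, scaled per plate between neutral and stimulator controls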;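 further: PAF is a Pseudomonas aeruginosa culture filtrate used as stimulus; plate controls were PAF-stimulated DMSO wells for no effect and unstimulated DMSO wells for full effect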
HIF-2a inh: HIF-2a reporter inhibitors, primary screen, luminescence, 786-0 RCC cells; 786-0 RCC cells HIF-2a reporter, luciferase luminescence, overnight; inhibition, % at 18.8 µM; 360,000 tested, 0.72% active; AID 624352, 2012;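 active means inhibition of the luminescence signal of 40% or more relative to plate controls, in a single-dose primary screen at 18.75 µM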
Peg3 prom inh-1: Peg3 promoter-driven luciferase inhibitors, primary screen, cell-based, HeLa, luciferase luminescence. HeLa PEG-Prom luciferase reporter, overnight. inhibition, % at 20 µM. 360,000 tested, 1.7% active;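 active means inhibition of at least 50% at 20 µM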
Peg3 prom inh-2: Peg3 promoter reporter inhibitors, retest, confirmation, cell-based, HeLa, luciferase reporter, single concentration; shares compounds with Peg3 prom inh-1; HeLa PEG-Prom luciferase reporter, luminescence, overnight; inhibition, % at 20 µM; 1,300 tested, 84% active;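 active means at 20 µM dose, 40% or more inhibition averaged across four replicates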
* hit, by the source's call; ? = inconclusive; / = no result given; ! = not active in a repeat.

SMILES	LMP1 NFkB inh	KKLEB tox	MITF TRPM1 inh	CF NFkB inh	HIF-2a inh	Peg3 prom inh-1	Peg3 prom inh-2
COc1ccc(CC(N)c2csc(NC(=O)Nc3cc(OC)ccc3OC)n2)cc1 (configuration not stated)	/	5	/	-13	1	94*	96*
Cc1ccc(C(=O)N(CCCN(C)C)c2nc3ccc(Cl)cc3s2)cc1C	7	-21	-7	31	-29	56*	93*
CCCCCCCNC(=O)C1(CC2CC(c3ccccc3)=NO2)CCNCC1 (configuration not stated)	-1	-5	-1	10	-11	94*	79*
N=c1n(Cc2ccccc2)c2ccccc2n1Cc1ccccc1	15	-18	-3	22	10	34	/
CCOc1cc(/C=C2\C(=O)N(Cc3ccc(C)cc3)C(C)=C2C(=O)OC)ccc1O	-12	4	8	-11	32	30	/
COc1ccc(Cc2c(-c3ccc(Cl)cc3)nc3cc(C)c(Br)c(C)n23)c(C)c1	/	/	/	/	-31	/	/
O=C(NCc1ccncc1)C1Cc2c(-c3ccccc3Oc3ccccc3)ccnc2O1 (configuration not stated)	/	-8	/	4	6	18	/
CC(=O)N1CCN(c2cc(-c3ccccc3)nc3cc(-c4cccc(Cl)c4)nn23)CC1	-2	-1	/	6	-27	55*	58*
CCc1nc(NCC2CC2)c2nnn(Cc3ccccc3)c2n1	-12	-14	/	4	24	12	/
Cc1cn([C@H]2C[C@H](O)[C@@H](CCC(=O)NCC(c3ccccc3)c3ccccc3)O2)c(=O)[nH]c1=O	/	5	/	-4	14	-14	/
C#CCNC(=O)C[C@@H]1C[C@@]2(C(=O)OCC)CCCC=C2N(CCC2=CCCCC2)C1=O	/	/	/	/	2	/	/
O=C(N/N=C/c1ccccc1Cl)c1n[nH]c2c1CCCC2	19	-21	67*	15	-17	78*	16
C[n+]1c2cc(N)ccc2cc2ccc(N)cc21	72*!	4	64*	-376	41*!	96*	96*
Cc1cc(C)c2c(=O)[nH][nH]c2n1	4	17	-4	-46	3	-12	/
CC(C)Cc1ccc(C(C)C(N)=NCCc2ccccc2)cc1 (configuration not stated)	-1	-28	71*	10	10	104*	99*
COc1ccc(-c2csc(NC(=O)C3COc4ccccc4O3)n2)cc1OC (configuration not stated)	13	-16	/	28	-3	66*	40
S=C(Nc1cccc(Cl)c1)N(CCCN1CCCC1)Cc1cccn1Cc1ccc(Cl)cc1	-3	-34	31	38	8	100*	/
O=C(NCc1cccnc1)C1C2C=CC(C2)C1C(=O)Nc1cccc(C(F)(F)F)c1 (configuration not stated)	-5	-10	/	-11	-1	-2	/
COc1cc(/C=C/c2ccc3cccc(O)c3n2)ccc1O	6	1	25	-40	-296	103*	57*
CCCOC(=O)c1cccc(Nc2nc(-c3cccnc3)nc3ccccc23)c1	-17	-22	48	0	21	96*	95*
CN(C)CCNC(=O)c1cccc(-c2cnc3c(NC=O)cc(-c4cccc(F)c4)cn23)c1	/	2	/	-40	-10	-26	/
COc1ccc(-c2sc3cc4c(cc3c2C#Cc2cncn2C)OCO4)cc1	-19	-3	-20	-58	-21	26	/
O=C1c2ccccc2C(c2nnnn2Cc2ccccc2)N1Cc1ccc2c(c1)OCO2 (configuration not stated)	/	/	/	/	3	/	/
O=C(Nc1ccn(CCOC(=O)c2ccccc2)c(=O)n1)c1ccccc1	/	14	/	-8	-3	-36	/
CCc1nc(Nc2ccc(N3CCN(C(C)=O)CC3)cc2)c2oc3ccccc3c2n1	-7	1	-6	-11	-59	79*	68*
SMILES	LMP1 NFkB inh	KKLEB tox	MITF TRPM1 inh	CF NFkB inh	HIF-2a inh	Peg3 prom inh-1	Peg3 prom inh-2
CCOC(=O)[C@]12CCCC=C1N(Cc1ccccc1)C(=O)[C@H](CC(=O)NCC1CCCCC1)C2	/	/	/	/	-30	/	/
O=C(Nc1cc(S(=O)(=O)N2CCOCC2)ccc1O)c1ccc(NS(=O)(=O)c2ccc(Cl)s2)cc1	-5	-6	-2	-6	25	1	/
Cc1cccc(NC(=O)COc2ccc3c(c2)CCC3)n1	-4	-3	-106	-2	-276	-241	/
O=[N+]([O-])c1ccc(-c2cnc3ccccc3n2)cc1	-3	-1	-60	-16	-225	-207	/
COc1ccc(-c2nc3ccccc3s2)cc1O	37	-54*	46	-10	40	55*	37
CCc1ccc(C2=NN(CCC(=O)NC(C)c3ccc4c(c3)OCCO4)C(=O)CC2)cc1 (configuration not stated)	0	4	6	7	18	1	/
CNCC[C@H](Oc1cccc2ccccc12)c1cccs1	0	-14	7	47	-3	90*	92*
CCN1C=CC(=C2C(=O)c3ccccc3C2=O)C=C1	90*	-46	100*	-11	87*	97*	90*
O=C(Nc1cccc(S(=O)(=O)N2CCOCC2)c1)c1ccc2c(=O)n3c(nc2c1)CCCCC3	10	-6	6	-13	11	51*	51*
C=CCn1c(COc2ccccc2)nnc1SC(C)C(=O)N/N=C/c1cc(Cl)ccc1O (configuration not stated)	10	-6	?	3	11	60*	71*
COc1cc(C(=O)Nc2ccc3oc(-c4cccnc4)nc3c2)cc(OC)c1OC	6	-11	-5	6	8	52*	43*
COc1ccc(S(=O)(=O)/N=C2\C=C(Nc3ccc(O)cc3)C(=O)c3ccccc32)cc1	74*	-74*	99*	101*	1	104*	98*
